In the library only some 14% were active in any assay of this set; here they are far more common.
HCMV inh: qHTS Assay for inhibitors of the human cytomegalovirus (HCMV); HFF cells, HCMV-luciferase reporter, 72 h; stronger effect = lower value; activity change, negative = inhibition, % at 57.5 µM; 410,000 tested, 4.5% active; AID 1259415, 2018; in the data active = activity change below about -60%; inconclusive = no clear call, values can overlap the other calls; inactive = above about -39%
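Two compound doses tested in HFFs infected with HCMV-luciferase, MOI 1 PFU/cell, 72 h at 37C. Lysate luminescence read with OneGlo; data normalized against buffer-only and 10uM Salinomycin inhibitor controls.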
Sm TGR block: qHTS Assay for the Inhibitors of Schistosoma Mansoni Peroxiredoxins | purified TGR, DTNB reduction, TNB absorbance 405 nm | AID 485364, 2010 | Schistosoma mansoni thioredoxin glutathione reductase (TGR), Q962Y6 | 360,000 tested, 3% active | Potency, µM (titrated, usually from 114 µM), usual class: inhibitors; also: nearly all actives have a fitted effect of over 60% in size
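First, TGR (20 nM dispensed) and NADPH were mixed with compound. Second, a 15 min room-temperature incubation followed. Third, further NADPH and then DTNB were added to start the reaction. Finally, TNB absorbance was monitored kinetically.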
Giardia FBPA inh: qHTS Assay for Inhibitors of Fructose-1,6-bisphosphate Aldolase from Giardia Lamblia; A8B2U2; purified Giardia FBPA; Potency, µM (series often up to 59.6 µM), actives largely listed as inhibitors; 290,000 tested, 0.71% active; AID 2451, 2010; also: nearly all actives have a fitted effect of over 55% in size
Target sequence (A8B2U2 whole entry, looked up): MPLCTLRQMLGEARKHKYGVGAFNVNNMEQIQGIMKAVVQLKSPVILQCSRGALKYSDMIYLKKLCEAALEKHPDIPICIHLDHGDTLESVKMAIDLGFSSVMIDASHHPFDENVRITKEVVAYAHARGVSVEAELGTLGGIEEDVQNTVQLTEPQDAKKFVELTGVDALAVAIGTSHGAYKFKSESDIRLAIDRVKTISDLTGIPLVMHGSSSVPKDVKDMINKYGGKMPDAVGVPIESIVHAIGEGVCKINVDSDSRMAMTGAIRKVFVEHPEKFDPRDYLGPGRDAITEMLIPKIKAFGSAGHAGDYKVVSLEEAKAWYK
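40 nM FBPA preincubated 10 min at RT with compound (up to 57.5 uM final), then substrate plus GAPDH/TPI/NAD/arsenate coupling and diaphorase/resazurin added. Fluorescence read after 20 min at RT, 525/598 nm.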
Pf growth 48h: Primary qHTS for delayed death inhibitors of the malarial parasite plastid, 48 hour incubation. Potency, µM (highest dose often 28.7 µM), most hits filed as inhibitors. 310,000 tested, 5.9% active. P. falciparum luciferase growth in erythrocytes, 48 h
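Luciferase-expressing P. falciparum in infected erythrocytes (2% hematocrit, 0.1% parasitemia final) in RPMI 1640/0.5% Albumax were exposed to compound for 48 hours at 37 C, 5% CO2; growth read as luminescence.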
Pf growth 96h: Primary qHTS for delayed death inhibitors of the malarial parasite plastid, 96 hour incubation | P. falciparum luciferase reporter growth, 96 h | Potency, µM (top dose mostly 28.7 µM), hits mostly inhibitors | 320,000 tested, 6.9% active | AID 504834, 2011
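96 h incubation, 37 C, 5% CO2, of luciferase-reporter P. falciparum-infected RBCs (2% hematocrit, 0.05% parasitemia final) with test compounds; endpoint luminescence.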
Each line names hits and unclear results; the compound was inactive in the other large screens; ! = not confirmed by another sample. Unless noted, calls follow the shape of the dose curve; as a rule, active = well fitted curve in the direction sought with a large enough effect; inconclusive = small, poorly fitted or top-dose-only effect, or another doubt; inactive = no such curve, though single readings can be large; an effect the other way counts as inactive or inconclusive.

CC(=O)C1CCC2C3CC(C)C4(O)CC(=O)CCC4(C)C3C(O)CC12C (stereo not given)	none (no result: Sm TGR block, Giardia FBPA inh, Pf growth 48h, Pf growth 96h)
COc1ccc(C(=O)NCCCCc2ccccc2)cc1	none (no result: Sm TGR block, Giardia FBPA inh, Pf growth 48h, Pf growth 96h)
CN1C[C@@H]2[C@@H]3C(=O)N(Cc4ccccc4)C(=O)[C@@H]3[C@](Cc3ccccc3)(C1=O)N2C(=O)c1ccc(Cl)cc1	none (no result: Sm TGR block, Giardia FBPA inh, Pf growth 48h, Pf growth 96h)
Cc1ccc(-n2cccn2)c(CN2CCCC(C(=O)c3ccc4c(c3)OCO4)C2)c1 (stereo not given)	HCMV inh -73.1, Pf growth 48h inconclusive
COc1ccccc1NC(=O)c1cn(C)c(=O)c2cc(OC)c(OC)cc12	Pf growth 96h 8.28µM
COc1ccc(-n2nnnc2C(c2cc3ccccc3o2)N2CCC(n3c(=O)[nH]c4ccccc43)CC2)cc1 (stereo not given)	HCMV inh -100.3 (no result: Sm TGR block, Giardia FBPA inh, Pf growth 48h, Pf growth 96h)
Cc1ccc(-c2cc(C(=O)N3CCN(c4ccccc4)CC3)c3ccccc3n2)cc1C	none (no result: Giardia FBPA inh, Pf growth 48h, Pf growth 96h)
CCN(CC)CCNc1nc2cc(OC)c(OC)cc2c2nc(-c3ccccc3)nn12	Pf growth 48h 1.04µM, Pf growth 96h inconclusive
Cc1cc(C)cc(OCC(=O)Nc2ccccc2N2CCCCC2)c1	none (no result: Pf growth 96h)
Cc1ccc(NC(=O)N(Cc2ccc3c(c2)OCO3)C2CCN(Cc3ccccc3)CC2)cc1C	none (no result: Giardia FBPA inh, Pf growth 48h, Pf growth 96h)
COc1ccc(C)cc1NC(=O)CCCN1C(=O)CN(C)C1=O	none (no result: Giardia FBPA inh)
COc1ccc(NS(=O)(=O)c2cccc3nonc23)c(OC)c1	Sm TGR block 18µM, Pf growth 48h inconclusive, Pf growth 96h inconclusive
COc1cc(NC(=S)N2CCC(C(O)(c3ccccc3)c3ccccc3)CC2)cc(OC)c1	Pf growth 96h 2.1µM
Cc1ccc(S(=O)(=O)N(C)Cc2ccc(C(=O)N/N=C3\CC(=O)CC(C)(C)C3)cc2)cc1	Pf growth 48h inconclusive, Pf growth 96h inconclusive
C[C@H]1Cn2cnc(C(=O)N3CCN(c4ccccc4)CC3)c2C(=O)N1	none (no result: Sm TGR block, Giardia FBPA inh, Pf growth 48h, Pf growth 96h)
COc1cccc(-c2cc(C(=O)Nc3ccn(Cc4ccc(C)cc4)n3)no2)c1	HCMV inh inconclusive, Pf growth 48h inconclusive
CCOC(=O)c1cocc1C(=O)O	none (no result: Sm TGR block, Giardia FBPA inh, Pf growth 48h, Pf growth 96h)
CC(C)(C)NC(=O)C(c1ccc(C(F)(F)F)cc1)n1c(=O)c(-c2cc3ccccc3[nH]2)nc2ccccc21 (stereo not given)	none (no result: Sm TGR block, Giardia FBPA inh, Pf growth 48h, Pf growth 96h)
CC(=O)NC(NC(C)=O)c1ccc(N(C)C)cc1	none
C=C(C)C1Cc2c(ccc3c2OC2COc4cc(OC)c(OC)cc4C2C3=O)O1 (stereo not given)	none (no result: HCMV inh, Sm TGR block, Pf growth 48h, Pf growth 96h)
O=C1NC(=S)N(c2ccc(F)cc2)C(=O)/C1=C/c1ccco1	Sm TGR block 32µM, Giardia FBPA inh inconclusive (no result: HCMV inh)
CCOC(=O)c1cc2c(=O)n3ccccc3nc2n(CCOC)c1=NC(=O)c1c(-c2c(F)cccc2Cl)noc1C	HCMV inh -61!, Pf growth 48h inconclusive, Pf growth 96h 5.9µM
Cc1cc2c(cc1C)NC(c1c(C)n(C)n(-c3ccccc3)c1=O)C1=C(CC(C)(C)CC1=O)N2 (stereo not given)	Sm TGR block inconclusive, Giardia FBPA inh inconclusive, Pf growth 48h inconclusive, Pf growth 96h 10µM
CC(/C=N/NC(=O)c1cc(-c2ccncc2)nc2ccccc12)=C\c1ccco1	Giardia FBPA inh inconclusive (no result: HCMV inh)
N#Cc1ncc(-c2ccc3c(c2)OCCOCCOCCOCCOCCO3)nc1C#N	Pf growth 48h inconclusive, Pf growth 96h 12µM
CC(=O)N1CCN(Cc2ccc(Cl)nc2)CC1	HCMV inh -78
Cc1ccc(Cn2ccc(NC(=O)c3cc(-c4ccco4)on3)n2)cc1	Pf growth 48h 10µM
CN(C)c1ccc(C(=O)N/N=C/c2cc(Br)cc(Br)c2O)cc1	HCMV inh -90, Pf growth 48h inconclusive, Pf growth 96h inconclusive
Cc1nc(SCc2ccccc2C)n[nH]1	none
CCOC(=O)c1cc2c(=O)n3ccccc3nc2n(Cc2ccco2)c1=NC(=O)c1ccc(Br)cc1	Sm TGR block inconclusive (no result: Giardia FBPA inh, Pf growth 48h, Pf growth 96h)
O=C(CCCSc1nc(-c2ccco2)cc(C(F)(F)F)n1)NCC1CCCO1 (stereo not given)	Sm TGR block 50µM, Pf growth 48h inconclusive
COc1cc(C2c3cc4c(c(O)c3CC3COC(=O)C32)OCO4)cc(OC)c1OC (stereo not given)	HCMV inh -83.4 (no result: Sm TGR block, Pf growth 48h, Pf growth 96h)
Oc1ccc(C[C@@H]2CNCCN2CCC23CC4CC(CC(C4)C2)C3)cc1	HCMV inh -87.0, Pf growth 48h 10.4µM, Pf growth 96h 2.08µM (no result: Giardia FBPA inh)

From PubChem BioAssay
